Assay outcomes (PubChem BioAssay)
ADAM17 inh = inhibits human ADAM17 | recombinant ADAM17, EDANS/DABCYL FRET peptide cleavage | 370,000 compounds, 0.83% hits | inhibition, % at 6.95 µM | AID 720648;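 active = inhibition above the mean of compounds lying between control limits plus 3 SD, set per campaign, cut at about 8.5% in these data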;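 note: 0% = DMSO-only wells as the low control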
ADAM10 inh = inhibits human ADAM10. O14672. recombinant ADAM10, EDANS/DABCYL FRET peptide cleavage, 3 h. inhibition, % at 7 µM. 370,000 compounds, 0.62% hits. AID 720582;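 active = inhibition above a per-campaign cutoff equal to the mean of compounds falling between control-based bounds plus 3 SD, cut at about 20% in these data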;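 note: 0% = DMSO wells while the 100% control is not disclosed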
Target sequence (O14672 214-748 limits assumed): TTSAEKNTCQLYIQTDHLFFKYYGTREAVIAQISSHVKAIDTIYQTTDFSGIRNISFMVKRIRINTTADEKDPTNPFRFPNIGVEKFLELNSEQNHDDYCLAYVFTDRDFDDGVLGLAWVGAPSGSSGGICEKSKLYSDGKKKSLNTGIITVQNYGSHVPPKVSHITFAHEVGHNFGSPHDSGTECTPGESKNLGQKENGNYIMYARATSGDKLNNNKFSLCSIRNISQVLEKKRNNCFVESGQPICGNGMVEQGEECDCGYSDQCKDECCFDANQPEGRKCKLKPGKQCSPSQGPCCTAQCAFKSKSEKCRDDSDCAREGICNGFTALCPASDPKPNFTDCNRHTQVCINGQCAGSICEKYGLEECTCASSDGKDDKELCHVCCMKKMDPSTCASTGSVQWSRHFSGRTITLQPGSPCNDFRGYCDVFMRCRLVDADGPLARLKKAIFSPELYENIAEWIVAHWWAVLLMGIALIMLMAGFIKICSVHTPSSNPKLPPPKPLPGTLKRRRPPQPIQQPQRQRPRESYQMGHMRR
PLC-gamma1 inh = inhibitors of human phospholipase C gamma1; AID 720700; P19174; 370,000 compounds, 0.84% hits; purified PLC-gamma1, fluorogenic substrate, fluorescence; inhibition, % at 12.2 µM
proKLK7 act = activators of human kallikrein-7 zymogen; purified proKLK7, EDANS-DABCYL substrate fluorescence; 100% is mature enzyme control, 0% vehicle; AID 652039; activation, % at 7 µM; 370,000 compounds, 0.9% hits;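 active = activation above the mean of all tested compounds plus 3 SD, computed per campaign excluding outliers beyond control limits, cut at about 13% in these data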
PLCb3 inh = blocks human PLC-beta3 enzyme activity | Purified PLC-beta3, fluorogenic substrate, fluorescence | inhibition, % at 12.2 µM | 370,000 compounds, 0.18% hits | AID 720704; in the data active = inhibition above about 11%;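 note: 0% = median of compound wells on plate and 100% = full blocker control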
PLCg1 ctr = counter-screen for PLC-beta3 inhibitors: inhibitors of human PLC-gamma1 | purified PLC-gamma1, fluorogenic substrate, fluorescence | 3,300 compounds, 3.1% hits | inhibition, % at 12.3 µM | shares compounds with PLC-gamma1 inh | AID 743258
PLCb3 confirm = confirmation of human PLC-beta3 inhibitors; inhibition, % at 12.3 µM; 3,300 compounds, 1% hits; AID 743261; purified PLC-beta3, fluorogenic substrate fluorescence; shares compounds with PLC-gamma1 inh; in the data active = inhibition above about 11%
An asterisk follows results filed as active; . = no result shown. Hits are enriched below; roughly 2.9% of the tested compounds scored in any of these assays. Cut-off read from the data, not from the text of the source, unless noted: active = inhibition above about 9.5%; inactive = the rest.

SMILES	ADAM17 inh	ADAM10 inh	PLC-gamma1 inh	proKLK7 act	PLCb3 inh	PLCg1 ctr	PLCb3 confirm
CC(Sc1ccc2c(c1)OCCO2)C(=O)Nc1ccc(N2CCOCC2)cc1 (stereo not given)	1	4	13*	0	-3	-5	-1
Cc1nc2ccccn2c1C(=O)N/N=C/c1ccc2c(c1)OCO2	4	-7	-3	-1	0	.	.
C=C(C)[C@@H]1CC[C@]2(C(=O)O)CC[C@]3(C)C(CCC4[C@@]5(C)CC[C@H](O)C(C)(C)C5CC[C@]43C)C12 (stereo not given in full)	4	-6	9.5*	0	7	-3	-1
Cc1onc(-c2ccc(Cl)cc2)c1-c1ccn(S(=O)(=O)c2cccc(Cl)c2)n1	5	4	9.8*	0	-2	1	-6
COC(=O)[C@@]1(OC(C)=O)CC(OC(C)=O)[C@H](OC(C)=O)[C@H](OC(C)=O)C1Br (stereo not given in full)	-2	-1	1	.	-3	.	.
O=C(c1cccc(S(=O)(=O)N2CCCCC2)c1)N1CCc2ccccc21	8	7	15*	0	8	-4	-2
CCOC(=O)c1sc(NC(=O)C2CC2)cc1C	3	7	11*	0	5	-8	-1
CCOC(=O)c1cccc(NC(=O)COc2nsnc2N2CCOCC2)c1	-2	1	2	0	-1	.	.
Cc1noc(C)c1S(=O)(=O)Nc1ccc2c(c1)C(=O)N([C@H](C)CO)C[C@H](C)[C@H](CN(C)C(=O)NC(C)C)OCCCC[C@@H](C)O2	5	-2	11*	1	8	-1	0
CCOP(=O)(OCC)C(Nc1ccc(F)cc1)c1ccccc1 (stereo not given)	0	1	-1	1	-4	.	.
COC(=O)C1=C(C)N(Cc2ccc(C(F)(F)F)cc2)C(=NCc2cccc(C(F)(F)F)c2)NC1c1ccccc1C(F)(F)F (stereo not given)	0	-1	-2	0	8	.	.
O=C(NC1CCCCCCC1)c1ccco1	4	2	11*	-1	8	-1	1
CCN1CCN(CCc2nc3cc([N+](=O)[O-])ccc3n2C)CC1	1	14	12*	-1	-3	-1	2
CCCn1c(SCC(=O)Nc2nc3c(s2)CCCC3)nc2c1c(=O)n(C)c(=O)n2C	0	3	10*	0	7	1	1
CC1Sc2ccc(S(=O)(=O)CCC(=O)N3CCCC3)cc2NC1=O (stereo not given)	3	-4	0	-1	-2	.	.
CC(=O)Nc1ccc(-c2csc(Nc3ncccn3)n2)cc1	-1	10	9.9*	1	-4	2	4
CCCCCn1c(C(C)NC(=O)CCC)nc2ccccc21 (stereo not given)	-1	8	7	0	14*	-6	-1
Cc1ccc(C(=O)N2CCN(S(=O)(=O)c3ccc(C)c([N+](=O)[O-])c3)C2)cc1	4	3	10*	0	7	-2	-1
CCCNC(=O)C[C@H]1CC[C@H]2[C@@H](COc3ccc(NC(=O)c4cncs4)cc3C(=O)N2C)O1	-7	12	12*	0	11*	16*	18*
C#CCN(C[C@@H]1[C@@H](OC(=O)Nc2cccs2)[C@@H](OC(=O)Nc2cccs2)C[C@H](C(=O)OC)[C@@H]1C(=O)OC)S(=O)(=O)c1ccc(C)cc1	6	17	0	0	0	.	.
O=C(NC(=S)Nc1c(F)cc(F)cc1Br)c1ccc2c(c1)OCCO2	2	11	13*	0	9	-5	-2
CCOc1ccc(CN(C)CC(=O)NCc2ccccc2)cc1	-11	-10	0	0	-8	.	.
CC(=O)c1ccc(NC(=O)NC2CCCCN(Cc3cccc(Cl)c3)C2=O)cc1 (stereo not given)	7	11	11*	0	7	0	-1
O=C(Nc1ccc(F)cc1)C(c1ccnc2ccccc12)N1CCN(c2cccc(C(F)(F)F)n2)CC1 (stereo not given)	8	-79	2	0	7	.	.
CCCCCCCCN1C(=O)[C@H](CC(=O)NCCCCc2ccccc2)C[C@@]2(C(=O)OCC)CCCC=C12	0	1	-2	0	2	.	.
SMILES	ADAM17 inh	ADAM10 inh	PLC-gamma1 inh	proKLK7 act	PLCb3 inh	PLCg1 ctr	PLCb3 confirm
O=C(NC1CCCCN(Cc2cccc(C(F)(F)F)c2)C1=O)c1ccc(F)cc1 (stereo not given)	0	-1	0	0	-3	.	.
NC(N)=N/N=C(\N=Nc1ccccc1)c1ccc(Cl)cc1	8	4	10*	0	10	4	1
CC1CCc2cc(F)ccc2N1C(=O)CSc1nnc2c3ccccc3n(C)c2n1 (stereo not given)	4	-3	9.7*	0	2	-10	-3
O=C(Cn1cc(C(=O)c2ccco2)c2ccccc21)NCc1ccco1	0	-1	-4	0	-8	.	.
O=C(N/C=N/O)C1=NOC(CNc2ncc(C(F)(F)F)cc2Cl)C1 (stereo not given)	2	12	10*	5	8	-7	-5
CCOC(=O)c1cc(-c2csc(-c3cccc(Cl)c3)n2)on1	-3	1	-1	0	-14	.	.
COc1ccc(OC)c(NC(=O)COc2coc(CN3CCCc4ccccc43)cc2=O)c1	-1	-5	17*	0	-6	-8	-5
O=C(CCC1CCCC1)Nc1ccon1	3	5	12*	-1	4	-3	3
O=C(CCSc1ccccc1)N1CCN(C(=O)c2ccco2)CC1	4	7	14*	-1	2	-3	-4
Cc1ccccc1NC(=O)c1cccc(C(=O)Nc2ccccc2C)c1	4	-1	12*	0	3	-1	2
Cc1cc(-n2c(C)cc(C(=O)CSc3ncnc4ccccc34)c2C)no1	-5	-9	-26	0	-30	.	.
CS(=O)(=O)/C(C#N)=C/c1cccn1S(=O)(=O)c1cccc2ccccc12	-3	-3	-5	1	-8	.	.
C(=NNc1ccc2ccccc2n1)c1ccccn1	1	-15	-2	-1	-3	.	.
COc1ccc(NC(=O)N2CCCC2C(=O)Nc2ccccc2F)cc1 (stereo not given)	-4	4	0	0	-8	.	.
COc1ccc(NC(=O)N2CCCC2C(=O)Nc2cccc(C)c2C)cc1 (stereo not given)	3	9	12*	-1	6	-4	-3
COc1ccccc1COC(=O)c1cccc(S(=O)(=O)N2CCCC2)c1	2	7	10*	0	11*	11*	14*
O=C(NCc1ccccc1)c1onc(CSc2ccccc2)c1C(=O)NCc1ccccc1	5	12	2	0	-6	.	.
O=C(CN(CCc1ccccc1)S(=O)(=O)c1ccc(F)cc1)N1CCOCC1	-1	-7	1	0	-4	.	.
CCCOc1ccc(/C=N\NC(=O)CCc2n[nH]c(=O)[nH]c2=O)cc1OC	2	8	11*	0	13*	-8	-1
O=C(NCc1cccs1)C1CCN(S(=O)(=O)c2cccs2)CC1	-2	10	0	0	-2	.	.
CCCCS(=O)(=O)N1CCCC(C(=O)Nc2ccc3c(c2)CCC3)C1 (stereo not given)	-4	-2	-2	0	-9	.	.
